Compounds with a hit are over-represented: about 19% of the library has one in this group of screens.
ASM inhibitor = inhibitors of human secretory acid sphingomyelinase; placental ASM, HMU-PC fluorogenic substrate, 60 min; actives 0.006% (n = 340,000); AID 504937; Potency, µM (top dose mostly 57.5 µM), for the others: top-dose activity change, negative = inhibition, actives largely listed as inhibitors; also: potency is read from the fitted curve at half-maximal effect
Target sequence (P17405 47-631 limits assumed): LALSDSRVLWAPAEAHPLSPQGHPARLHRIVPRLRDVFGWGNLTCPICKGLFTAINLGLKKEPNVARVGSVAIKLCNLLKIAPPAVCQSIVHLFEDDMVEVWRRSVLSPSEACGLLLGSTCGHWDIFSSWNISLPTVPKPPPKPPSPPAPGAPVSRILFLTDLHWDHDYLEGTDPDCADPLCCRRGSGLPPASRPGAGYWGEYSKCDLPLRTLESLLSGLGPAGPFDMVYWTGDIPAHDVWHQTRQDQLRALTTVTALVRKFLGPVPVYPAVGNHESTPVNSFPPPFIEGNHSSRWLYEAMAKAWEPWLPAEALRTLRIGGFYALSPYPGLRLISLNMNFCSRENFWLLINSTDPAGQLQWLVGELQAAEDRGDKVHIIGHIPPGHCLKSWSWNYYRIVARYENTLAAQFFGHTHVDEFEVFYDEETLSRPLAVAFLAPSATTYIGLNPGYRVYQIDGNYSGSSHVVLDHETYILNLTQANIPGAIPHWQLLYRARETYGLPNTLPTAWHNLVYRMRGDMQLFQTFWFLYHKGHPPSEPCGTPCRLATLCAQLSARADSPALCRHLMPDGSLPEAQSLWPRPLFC
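qHTS format. ASM enzyme prepared from human placenta hydrolyses the fluorogenic substrate HMU-PC0 (9 uM final) over 60 min at 37 °C after a 10 min compound preincubation.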
IL-1B inflam inh = inhibitors of inflammasome signaling (IL-1 beta secretion); THP-1 LPS/ATP IL-1B secretion, AlphaLISA, 16 h; hits give low values; activity change, % at 57.5 µM; actives 4.7% (n = 360,000); in the data active = activity change below about -50%; inconclusive = mostly about -30% to -49%; also: % is scaled to controls: 0 for no effect and ±100 for the full control effect
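THP-1 cells pretreated 1 hr with compounds (up to 57.5 uM final), then stimulated with LPS (250 ng/mL final) plus ATP (1.25 mM final); secreted IL-1B measured by AlphaLISA after 16 hr, decreased signal indicating inhibition.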
DT40 TDP1 no CPT = qHTS for Inhibitors of human tyrosyl-DNA phosphodiesterase 1 (TDP1): qHTS in cells in absence of CPT; DT40 Tdp1-/- hTDP1 cells, no CPT, ATP luminescence, 48 h; Potency, µM (series often up to 46.2 µM), inactives show at the top dose activity change, negative = growth inhibition, usual class: inhibitors; actives 15% (n = 420,000); also: potency is read from the fitted curve at half-maximal effect; % is scaled to controls: 0 for no effect and ±100 for the full control effect; nearly all actives have a fitted effect of over 55% in size
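Growth kinetics read by CellTiter-Glo luminescence after ≥48 hr at 37 °C. Cells: DT40 Tdp1-/- stably carrying human TDP1, 400 per well, compound exposure in the absence of CPT (DMSO vehicle).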
TGFb inhibitor = inhibitors of TGF-b signaling | Potency, µM (top dose mostly 46.1 µM), for inactives: top-dose activity, negative = inhibition, hits mostly inhibitors | HepG2 CAGA-GFP TGF-b/SMAD3 reporter, GFP fluorescence, 18 h; TGF-beta stimulated, 500 pg/mL final | actives 1.2% (n = 410,000); also: potency is read from the fitted curve at half-maximal effect; % is scaled to controls: 0 for no effect and ±100 for the full control effect; nearly all actives have a fitted effect of over 65% in size
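HEPG2 CAGA-GFP, 1000 cells/well; 2 h settle, 37 C; cpd via pin tool; TGF-b 500 pg/mL final; 18 h, 37 C; GFP imaging ex488/em500-530; %Activity normalised to -TGF-b and +DMSO controls; CRC fit, curve class.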
DT40 TDP1 CPT = growth inhibition of DT40 Tdp1-/-;hTDP1 cells with camptothecin (screen for TDP1 inhibitors); chicken DT40 Tdp1-/-;hTDP1 cells + 20 nM CPT, ATP luminescence, 48 h; actives 12% (n = 420,000); Potency, µM (doses to about 46.2 µM), for the others: at the top dose activity change, negative = growth inhibition, usual class: inhibitors; AID 686979; also: potency is read from the fitted curve at half-maximal effect; % is scaled to controls: 0 for no effect and ±100 for the full control effect; nearly all actives have a fitted effect of over 55% in size
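Chicken DT40 Tdp1-/- cells stably complemented with human TDP1 were seeded at 400 cells/well in medium containing 20 nM camptothecin, exposed to pin-transferred compounds, and grown at 37 °C for at least 48 hr. Viability was read as ATP luminescence.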
HepG2 viability = HepG2 cytotoxicity, counter-screen for TGF-b inhibitors | Potency, µM (highest dose often 46.1 µM), without a hit: at the top dose activity change, negative = cytotoxicity, usual class: cytotoxic | AID 588856 | HepG2 CAGA-GFP viability, ATP luminescence, 18 h | actives 0.76% (n = 410,000); also: potency is read from the fitted curve at half-maximal effect
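CellTiter-Glo luminescence gave cytotoxicity after 18 hours at 37 degrees C. The cells were HepG2 CAGA-GFP in 1% FBS DMEM, stimulated with 500 pg/mL TGF-beta after compound addition. %Activity was normalised to no-cell wells (complete cell-killing) and DMSO (no toxicity), and curves were fitted and classified.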
Numbers without * were called inactive; [ ] = remark or other dose. Unless noted, calls follow the shape of the dose curve; as a rule, active = well fitted curve in the direction sought with a large enough effect; inconclusive = small, poorly fitted or top-dose-only effect, or another doubt; inactive = no such curve, though single readings can be large; an effect the other way counts as inactive or inconclusive.

CN=c1nc(-c2ccccc2)n(-c2ccccc2)s1 was read as ASM inhibitor -3%, IL-1B inflam inh 30, DT40 TDP1 no CPT 6.5µM*, TGFb inhibitor -17%, DT40 TDP1 CPT 4.6µM* and HepG2 viability -7%.
`CSc1ccc(CN2CCN(CC=C(C)C)C(CCO)C2)cc1` (stereo not given) gave ASM inhibitor 3%, IL-1B inflam inh 5, DT40 TDP1 no CPT inconclusive, TGFb inhibitor 9%, DT40 TDP1 CPT 2% and HepG2 viability -2%.
`Fc1ccc(Nc2ccnc(Nc3ccc(F)cc3)n2)cc1` gave ASM inhibitor -12%, IL-1B inflam inh -94*, DT40 TDP1 no CPT 18µM*, TGFb inhibitor 0%, DT40 TDP1 CPT 16µM* and HepG2 viability -51%.
For CCCCCCCCN1C(=O)[C@H](CC(=O)N2CCN(C(=O)OCC)CC2)C[C@@]2(C(=O)OCC)CCCC=C12 the results were IL-1B inflam inh -22, DT40 TDP1 no CPT inconclusive and DT40 TDP1 CPT 16µM*.
For O=c1c2c(n3cnnc3n1-c1ccccc1)-c1ccccc1CC21CCCCC1 the results were ASM inhibitor -1%, IL-1B inflam inh 25, DT40 TDP1 no CPT inconclusive, TGFb inhibitor 0%, DT40 TDP1 CPT inconclusive and HepG2 viability 2%.
Screening Cc1nc2cnc(N3CCNCC3)nc2n(-c2ccccc2)c1=O returned DT40 TDP1 no CPT 4% and DT40 TDP1 CPT -8%.
For CCO[C@H]1OC(C(=O)NC2CC2)=C[C@@H](C2CCCCC2)[C@@H]1CCCO the results were ASM inhibitor 5%, IL-1B inflam inh 8, DT40 TDP1 no CPT 23µM*, TGFb inhibitor inconclusive, DT40 TDP1 CPT 21µM* and HepG2 viability -25%.
COC(=O)c1[nH]c2ccc(Br)cc2c1NC(=O)CN1CCN(C2CCCCC2)CC1 was read as ASM inhibitor -7%, IL-1B inflam inh -100*, DT40 TDP1 no CPT 21µM*, TGFb inhibitor inconclusive, DT40 TDP1 CPT 26µM* and HepG2 viability -117%.
Cc1ccc(Sc2c(C)nn(C(C)(C)C)c2OC(=O)C(C)(C)C)cc1 was read as DT40 TDP1 no CPT inconclusive, TGFb inhibitor -21%, DT40 TDP1 CPT -23% and HepG2 viability -6%.
Cc1ccc2oc(C(=O)N(Cc3ccncc3)CC3CCCO3)c(C)c2c1 (stereo not given) was read as ASM inhibitor -1%, IL-1B inflam inh 2, DT40 TDP1 no CPT inconclusive, TGFb inhibitor -5%, DT40 TDP1 CPT inconclusive and HepG2 viability -38%.
`COC(=O)c1ccc2nc(-c3ccc(F)cc3)c(CC3CCCCC3)n2c1` gave IL-1B inflam inh 45, DT40 TDP1 no CPT 21µM* and DT40 TDP1 CPT 26µM*.
`CCCC(CCC)C(=O)Nc1cccc(-c2cn3cccnc3n2)c1` gave DT40 TDP1 no CPT -15%, TGFb inhibitor 12%, DT40 TDP1 CPT inconclusive and HepG2 viability 11%.
`CCOc1ccc2nc(NC(=O)c3ccc(C)o3)sc2c1` gave ASM inhibitor 0%, IL-1B inflam inh -30, DT40 TDP1 no CPT 18µM*, TGFb inhibitor -10%, DT40 TDP1 CPT inconclusive and HepG2 viability -55%.

Screens deposited in PubChem BioAssay by National Center for Advancing Translational Sciences (NCATS).
